From PubChem BioAssay
In the library only some 4.3% were active in any assay of this set; here they are far more common.
DRD3 antagonist – qHTS of D3 Dopamine Receptor Antagonist: qHTS | D(3) dopamine receptor (Homo sapiens), P35462 | D3R cells, DiscoveRx beta-arrestin luminescence, antagonist mode; stronger effect = lower value | max response, negative = inhibition, % | 2.5% of 360,000 active | AID 652054, 2013; in the data active means max response below about -50%; inconclusive means no clear call, values can overlap the other calls; further: on the % scale 0 is the no-effect control and ±100 the full control effect
Target sequence (P35462 whole entry, looked up): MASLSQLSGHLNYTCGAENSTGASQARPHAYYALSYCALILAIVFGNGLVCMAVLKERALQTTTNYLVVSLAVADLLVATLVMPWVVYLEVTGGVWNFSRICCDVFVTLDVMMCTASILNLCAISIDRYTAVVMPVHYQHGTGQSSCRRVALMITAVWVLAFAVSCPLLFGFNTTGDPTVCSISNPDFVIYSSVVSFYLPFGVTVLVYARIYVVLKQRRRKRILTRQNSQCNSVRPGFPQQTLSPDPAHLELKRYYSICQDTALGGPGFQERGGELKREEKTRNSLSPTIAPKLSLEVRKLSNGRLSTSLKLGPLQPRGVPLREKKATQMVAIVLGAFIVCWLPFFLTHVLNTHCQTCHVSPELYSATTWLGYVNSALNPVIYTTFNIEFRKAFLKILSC
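Cells expressing the human receptor were seeded at 1500 cells/well, incubated overnight at 37 degrees C in 5% CO2, then exposed to library compounds with dopamine controls for 90 minutes at 37 degrees C before luminescent detection.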
DRD3 agonist – qHTS of D3 Dopamine Receptor Agonist: qHTS; D(3) dopamine receptor (Homo sapiens), P35462; D3R DiscoveRx beta-arrestin cells, luminescence, 90 min; max activation, %; 0.58% of 410,000 active; AID 652048, 2013; in the data active means max activation above about 30%; further: 0% is about no effect
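Agonist mode: compounds and dopamine controls were applied to plated cells for 90 min at 37 degrees C after an overnight attachment at 1500 cells/well. Luminescent read-out followed 30 - 60 minutes at room temperature with DiscoveRx detection reagent.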
GLP-1R inv ag – qHTS of GLP-1 Receptor Inverse Agonists (Inhibition Mode); Glucagon-like peptide 1 receptor (Homo sapiens), P43220; HEK293 GLP-1R CRE-luciferase, luminescence, 24 h; GLP-1R form is constitutively active; Potency, µM (doses to about 38.3 µM), for inactives: at the top dose activity change, negative = inhibition, hits mostly inhibitors; 1.6% of 410,000 active; AID 624417, 2012; further: potency means the concentration at half of the fitted maximal effect; on the % scale 0 is the no-effect control and ±100 the full control effect; nearly all actives have a fitted effect of over 55% in size
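Using stably transfected HEK293 (constitutively active GLP-1R, cAMP-luciferase reporter), compounds were incubated 24 hr and luciferase measured by luminescence.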
GLP-1R agonist – qHTS of GLP-1 Receptor Agonists; Glucagon-like peptide 1 receptor (Homo sapiens), P43220; Potency, µM (titrated, usually from 45.6 µM), without a hit: at the highest dose activation, hits mostly activators; HEK293 GLP-1R CRE-luciferase, luminescence, 4-6 h; cells express a hypersensitive GLP-1R form; AID 624172, 2012; 0.007% of 380,000 active; further: potency means the concentration at half of the fitted maximal effect; % of control where 0% means no effect
* hit, by the source's call; ? = inconclusive; · = not tested or not shown; [ ] = another dose, or the depositor's remark. Unless noted, the call rests on the fitted dose curve; in most records, active means well fitted curve in the direction sought with a large enough effect; inconclusive means small, poorly fitted or top-dose-only effect, or another doubt; inactive means no such curve, though single readings can be large; an effect the other way counts as inactive or inconclusive.

SMILES	DRD3 antagonist	DRD3 agonist	GLP-1R inv ag	GLP-1R agonist
CCCCCC(=O)N(c1ccc(OCC)cc1)S(=O)(=O)c1ccc2c(c1)n(C)c(=O)n2C	·	-3.4	0.0%	·
CCCC(=O)n1nc(-c2ccco2)nc1NCc1ccccc1Cl	·	5.7	5.6%	·
CCOCCc1nn2c(=O)cc(COC(=O)CNC(=O)c3ccc(F)cc3)nc2s1	·	1.0	12.3%	·
CC1CN(C(=O)COC(=O)c2cncc(Br)c2)CC(C)O1 (centres undefined)	-54.2*	1.3	-2.2%	-3.2%
Cc1c(C(=O)N(Cc2ccc(N(C)C)cc2)CC2CCCO2)oc2ccc(Cl)cc12 (centres undefined)	·	-2.0	20.8%	·
CCN(Cc1nc2cc(Cl)ccc2c(=O)[nH]1)C(=O)c1cc(C2CC2)nn1-c1ccccc1	-10.1	-6.7	?	-10.0%
Cc1ccc2[nH]c(CN3CCC(CO)(CC4CCCCO4)CC3)c(C)c2c1 (centres undefined)	-61.0*	-23.7	?	10.2%
OCC1(Cc2cccc(F)c2)CCN(Cc2ccc3cccc(F)c3n2)CC1	-74.5*	-7.1	?	13.0%
Cc1ccc2[nH]c3c(c2c1)CCCC3=O	13.0	0.0	14.7%	1.7%
CCCCNCCCOc1cccc(Cl)c1	-80.2*	-33.7	0.0%	3.4%
Cc1ccc(NCc2cccn2-c2nnc(N3CCC(C(=O)NCc4ccc(F)cc4)CC3)s2)cc1	·	-7.5	?	·
Cc1cccc2cc(COC(=O)c3ccccc3)c(=O)[nH]c12	-51.4*	-10.2	8.1%	17.5%
CCN1CCc2c(sc(NC(=O)Cc3ccccc3)c2C(=O)OC)C1	-103.1*	-17.8	-2.7%	9.9%
Cc1c(Cc2c(C)n(C)n(-c3ccccc3)c2=O)c(=O)n(-c2ccccc2)n1C	1.5	1.8	3.4%	0.0%
CCOC(=O)/C(=C\c1cccc(O)c1)c1nc2sc(C)c(C)c2c(=O)[nH]1	-57.6*	-31.7	?	-4.0%
CC(C)c1ccccc1OCCCN1CCCC1	-86.6*	-2.3	?	-1.5%
Cn1c(=O)n(Cc2ccccc2)c(=O)c2c1nc1n2CCCN1C1CCCCC1	-9.6	0.7	1.7%	8.1%
Cc1ccc(-c2nnc(N3CCC(C)CC3)c3ccccc23)cc1C	?	-9.7	2.51µM*	0.2%
CCCNC(=O)C(Cc1cccc(Cl)c1)NC(=O)c1ccc(C#N)cc1 (centres undefined)	9.9	-1.5	3.9%	11.2%
CCOc1ccccc1NC(=O)CNC(=O)c1nn(-c2ccc(OC)c(OC)c2)c(=O)c2ccccc12	82.0	17.7	18.4%	20.3%
CN1CCN(CCOC2Cc3ccccc3Sc3ccc(Cl)cc32)CC1 (centres undefined)	-62.7*	-8.3	8.91µM*	-25.2%
COc1ccc(-c2cnnn2-c2ccc(NC(=O)c3c(F)cccc3F)cc2)cc1	·	-1.1	-9.1%	·
COc1cc(OC)c(NC(=O)C(c2ccccc2)N2Cc3ccccc3C2=O)cc1Cl (centres undefined)	·	-5.4	-14.7%	·
O=C1C[C@@H]2c3c(cccc3CN1Cc1ccccc1F)C[C@@H](O)[C@H]2O	0.0	49.1*	6.8%	-2.5%
Cc1ccc(S(=O)(=O)Nc2cc3c4c(c2)CCC(=O)N4CCC3)cc1	0.9	10.6	49.0%	25.3%
SMILES	DRD3 antagonist	DRD3 agonist	GLP-1R inv ag	GLP-1R agonist
Cc1ccc(Nc2c(-c3ccccn3)nc3cccc(C)n23)cc1	-81.8*	-27.2	?	-3.1%
O=C(CCCC(=O)c1ccc(F)cc1)c1ccc(F)cc1	33.5	-9.3	?	6.3%
Cc1cc(C)c2c(c1)c(C)cc1nnc(SCC(=O)c3ccc(F)cc3)n12	·	4.7	13.8%	·
Cc1c(O)c(=O)n(-c2ccccc2)n1C	-56.5*	-68.1	20.4%	5.7%
CN(CC(=O)Nc1cccc(F)c1)C(=O)/C=C/c1cc(Br)ccc1OC(F)F	-54.5*	-9.3	?	-1.8%
CCOC(=O)c1cccc(NC(=O)NCc2cccn2Cc2ccccc2)c1	·	-5.1	-27.6%	·
COc1ccc(OC)c(-c2csc(NC(=O)c3ccc(F)cc3)n2)c1	3.2	4.4	10µM*	-2.1%
COc1ccc(CN2CCCC(C(=O)c3ccc(Cl)cc3)C2)cc1Cn1cccn1 (centres undefined)	-22.0	-12.4	?	14.7%
COc1ccc(C(=O)C2CCCN(Cc3cc(C)c(O)c(C)c3)C2)c(OC)c1 (centres undefined)	?	-25.0	4.47µM*	-7.6%
CCCCCOC(=O)CSc1nc2sc3c(c2c(=O)n1Cc1ccccc1)CC(C)(CC)OC3 (centres undefined)	·	5.2	?	·
Cc1occc1C(=O)NNC(=S)Nc1cccc([N+](=O)[O-])c1	-108.9*	-6.7	14.3%	-10.6%
Oc1cccc(-c2nc3c4c(ncn3n2)-c2ccccc2CC42CCCC2)c1	212.2	82.7*	?	-15.6%
COc1cccc(/C=C/c2ccc3cccc(O)c3n2)c1OC	-159.8*	-19.7	?	23.4%
Cc1nc2ccccn2c(=O)c1NC(=O)c1ccc(F)c(F)c1	·	-5.1	1.5%	·
Cc1ccccc1C(=O)NC(=S)Nc1ccc(S(=O)(=O)N(C)c2ccccc2)cc1	-25.3	2.7	8.91µM*	-6.5%
CC(C)(C)c1nnc(NC(=O)c2cccnc2)s1	-24.9	0.5	6.8%	-1.5%
Cc1cccc(C(=O)NC(=O)Nc2ccc(-c3cc(C(F)(F)F)nn3-c3ccccc3)cc2)c1	·	-3.7	13.3%	·
Cc1cccc(NC(=O)CSc2nc(=O)n(Cc3ccccn3)c3c2CCC3)c1C	·	0.0	5.1%	·
CN1CCc2c(sc(NC(=O)Cc3ccc(F)cc3)c2C(N)=O)C1	-50.9*	-3.4	-2.8%	-0.7%
Cc1ccc(C(C)C)c(OCCN2CCc3ccccc3C2)c1	-67.0*	-33.5	?	-11.2%
COc1cccc(-c2nn(-c3ccc(C)cc3)cc2C(=O)NCC2CCCO2)c1 (centres undefined)	-22.8	-22.1	?	3.4%
O=S(=O)(c1ccccc1)N1CCC(O)(CSc2ccc(F)cc2)CC1	-10.1	0.6	-22.6%[7.66 µM]	8.6%
COc1ccc(OC)c(-n2nnnc2SCC(=O)Nc2ccc(C(=O)N3CCCCC3)cc2)c1	6.5	32.9*	0.0%	2.2%
Cc1ccc(OCCOCCNC(C)C)c(Br)c1	-74.7*	-3.3	?	1.4%
COc1cc(NC(=S)N2CCN(C/C=C/c3ccccc3)CC2)cc(OC)c1	0.0	-8.1	?	-0.2%
